Measurements from the supplement of paper PMC10849652.
The full data set covers some 7,900 targets. This sample favours those with a hit. About 0.6% of all pairs of compound and target were hits.

Assays:
Assay in all cases: log2 fold change, soluble protein after heating vs DMSO (PISA); higher = thermal stabilisation; K562 cells, 10 uM, 30 min; active = over 0.2 and 3.5 SD of the protein, either way, in both replicates (recomputed)
erlotinib = compound: C#Cc1cccc(Nc2ncnc3cc(OCCOC)c(OCCOC)cc23)c1 [erlotinib]
In short: (§1)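 Soluble protein was defined as the supernatant after 21,000xg for 90 min. It came from K562 cells at 2×10^6 cells/mL given 10 μM compound for 30 min, heated in aliquots for 3 min across 48°C-58°C, pooled, and extracted in PBS with 0.5% NP-40 at 4°C, and was quantified by TMTpro 16plex LC-MS/MS with equalised channel sums. Thermal stability against control samples, from duplicates, is reported as log2 fold change.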

[1] = compound: C/C(=N\NC(=O)C1=CC(=CC=C1)S(=O)(=O)N2CCOCC2)/C3=C(C=CC(=C3)Cl)O
In short: as §1

[2] = compound: C1=CC(=C(C=C1Cl)C2=NC3=NC=CN=C3C(=N2)NC4=CC=NC=C4)F
In short: as §1

[3] = compound: C1=CC(=CC=C1C2=NC3=C(N2)C=C(C=C3)C(=O)N)OC4=CC=C(C=C4)Cl
In short: as §1

[4] = compound: C1=CC2=C(C=CC(=C2)/C=C\3/C(=O)NC(=NCC4=CC=CS4)S3)N=C1
In short: as §1

[5] = compound: C1=CC2=NC=CN=C2C=C1/C=C/3\C(=O)NC(=O)S3
In short: as §1

[6] = compound: C1=CC=C(C=C1)C2=NC(=C(N2)C3=CC=NC=C3)C4=CC(=C(C=C4)Cl)O
In short: as §1

[7] = compound: C1=CC=C2C(=C1)C3=NNC4=CC=CC(=C43)C2=O
In short: as §1

[8] = compound: C1CCN(C1)C(=O)NC2=CC=CC(=C2)NC3=NC=C(C(=N3)NCCC4=CN=CN4)Br
In short: as §1

[9] = compound: C1CN(CCC1(CC2=CC=C(C=C2)Cl)N)C3=NC=NC4=C3C=CN4
In short: as §1

Measured: log2 fold change

XPO5 (UniProt Q9HAV4)
Sequence of UniProt Q9HAV4 (Q9HAV4 whole entry, looked up): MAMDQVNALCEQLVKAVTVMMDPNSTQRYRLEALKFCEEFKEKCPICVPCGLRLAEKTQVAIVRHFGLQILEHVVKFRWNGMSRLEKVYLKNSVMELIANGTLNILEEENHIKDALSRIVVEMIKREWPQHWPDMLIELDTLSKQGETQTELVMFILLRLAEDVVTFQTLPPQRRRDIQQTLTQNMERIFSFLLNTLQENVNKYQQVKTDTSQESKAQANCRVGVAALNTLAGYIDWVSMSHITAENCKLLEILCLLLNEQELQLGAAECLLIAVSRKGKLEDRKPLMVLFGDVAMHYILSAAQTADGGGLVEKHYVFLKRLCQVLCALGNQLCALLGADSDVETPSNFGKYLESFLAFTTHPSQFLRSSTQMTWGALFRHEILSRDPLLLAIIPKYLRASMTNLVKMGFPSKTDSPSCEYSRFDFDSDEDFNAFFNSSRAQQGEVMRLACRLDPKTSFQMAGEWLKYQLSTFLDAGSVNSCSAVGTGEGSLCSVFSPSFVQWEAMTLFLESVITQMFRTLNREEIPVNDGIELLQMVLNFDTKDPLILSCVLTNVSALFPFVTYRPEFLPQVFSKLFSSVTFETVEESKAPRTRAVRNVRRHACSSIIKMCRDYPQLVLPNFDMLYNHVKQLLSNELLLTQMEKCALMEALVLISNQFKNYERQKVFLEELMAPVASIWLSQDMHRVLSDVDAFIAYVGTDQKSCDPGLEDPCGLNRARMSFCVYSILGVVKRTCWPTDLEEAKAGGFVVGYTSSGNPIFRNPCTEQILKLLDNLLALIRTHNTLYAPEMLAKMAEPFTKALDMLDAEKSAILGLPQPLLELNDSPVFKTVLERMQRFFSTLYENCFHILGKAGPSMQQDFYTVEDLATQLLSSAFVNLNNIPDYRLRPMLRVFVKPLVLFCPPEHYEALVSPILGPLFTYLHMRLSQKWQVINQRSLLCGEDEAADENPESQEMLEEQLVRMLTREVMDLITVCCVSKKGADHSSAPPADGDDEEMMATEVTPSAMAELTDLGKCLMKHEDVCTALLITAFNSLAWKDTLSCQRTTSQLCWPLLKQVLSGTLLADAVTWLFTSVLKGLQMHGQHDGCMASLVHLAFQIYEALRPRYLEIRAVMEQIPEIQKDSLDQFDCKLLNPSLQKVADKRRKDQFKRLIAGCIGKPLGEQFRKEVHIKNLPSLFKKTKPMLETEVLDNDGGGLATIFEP
inactive: erlotinib 0.011 | [1] 0.103 | [2] 0.105 | [3] -0.005 | [4] 0.011 | [5] 0.016 | [6] 0.023 | [7] -0.019 | [8] -0.024 | [9] -0.001

TNFRSF8 (UniProt P28908)
Sequence of UniProt P28908 (P28908 whole entry, looked up): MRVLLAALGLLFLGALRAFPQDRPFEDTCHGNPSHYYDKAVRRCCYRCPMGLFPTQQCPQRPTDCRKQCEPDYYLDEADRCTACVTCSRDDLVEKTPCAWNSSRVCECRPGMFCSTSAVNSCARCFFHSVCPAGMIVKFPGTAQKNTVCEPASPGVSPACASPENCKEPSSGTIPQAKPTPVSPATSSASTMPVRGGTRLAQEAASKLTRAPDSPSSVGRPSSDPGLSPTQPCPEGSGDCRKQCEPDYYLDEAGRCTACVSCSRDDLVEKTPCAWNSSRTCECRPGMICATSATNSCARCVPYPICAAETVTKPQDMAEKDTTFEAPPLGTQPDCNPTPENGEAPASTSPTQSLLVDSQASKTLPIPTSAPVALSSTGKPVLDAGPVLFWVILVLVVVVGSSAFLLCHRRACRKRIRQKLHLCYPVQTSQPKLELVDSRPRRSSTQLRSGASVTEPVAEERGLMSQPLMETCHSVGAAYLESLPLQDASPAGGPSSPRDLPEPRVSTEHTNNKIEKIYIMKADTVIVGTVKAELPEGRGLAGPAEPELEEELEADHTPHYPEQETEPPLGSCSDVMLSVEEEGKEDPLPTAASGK
inactive: erlotinib 0.009 | [1] 0.017 | [2] -0.015 | [3] 0.006 | [4] -0.109 | [5] 0.024 | [6] -0.062 | [7] -0.061 | [8] -0.046 | [9] 0.05

TUBAL3 (UniProt A6NHL2)
inactive: erlotinib 0.092 | [1] 0.096 | [2] 0.099 | [3] 0.018 | [4] 0.048 | [5] 0.004 | [6] 0.031 | [7] -0.034 | [8] -0.046 | [9] 0.145

UTP14A (UniProt Q9BVJ6)
inactive: erlotinib -0.142 | [1] -0.15 | [2] -0.301 | [3] 0.06 | [4] -0.075 | [5] -0.005 | [6] -0.06 | [7] -0.045 | [8] 0.006 | [9] -0.155

VPS39 (UniProt Q96JC1)
inactive: erlotinib -0.006 | [1] 0.08 | [2] -0.005 | [3] 0.022 | [4] 0 | [5] 0.023 | [6] -0.014 | [7] -0.046 | [8] 0.01 | [9] 0.054

TRAM1 (UniProt Q15629)
Sequence of UniProt Q15629 (Q15629 whole entry, looked up): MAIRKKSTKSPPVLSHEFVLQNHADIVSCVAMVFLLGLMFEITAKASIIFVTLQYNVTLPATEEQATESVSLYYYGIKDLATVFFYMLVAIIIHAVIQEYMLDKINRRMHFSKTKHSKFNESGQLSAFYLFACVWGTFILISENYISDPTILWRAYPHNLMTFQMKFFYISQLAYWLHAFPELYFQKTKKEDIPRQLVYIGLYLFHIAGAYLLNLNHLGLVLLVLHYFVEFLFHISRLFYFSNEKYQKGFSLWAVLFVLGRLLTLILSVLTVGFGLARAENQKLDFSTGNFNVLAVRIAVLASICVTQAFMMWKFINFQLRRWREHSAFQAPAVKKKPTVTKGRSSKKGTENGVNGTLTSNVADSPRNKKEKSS
inactive: erlotinib 0.059 | [1] 0.016 | [2] -0.028 | [3] -0.088 | [4] 0.015 | [5] 0.065 | [6] 0.144 | [7] -0.151 | [8] 0.105 | [9] 0

UFM1 (UniProt P61960)
Sequence of UniProt P61960 (P61960 whole entry, looked up): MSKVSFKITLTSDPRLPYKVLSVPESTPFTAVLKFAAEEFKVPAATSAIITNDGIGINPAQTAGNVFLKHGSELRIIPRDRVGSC
inactive: erlotinib 0.026 | [1] 0.072 | [2] 0.093 | [3] 0.064 | [4] -0.015 | [5] -0.002 | [6] 0.12 | [7] 0.172 | [8] -0.297 | [9] 0.088

USP3 (UniProt Q9Y6I4)
Sequence of UniProt Q9Y6I4 (Q9Y6I4 whole entry, looked up): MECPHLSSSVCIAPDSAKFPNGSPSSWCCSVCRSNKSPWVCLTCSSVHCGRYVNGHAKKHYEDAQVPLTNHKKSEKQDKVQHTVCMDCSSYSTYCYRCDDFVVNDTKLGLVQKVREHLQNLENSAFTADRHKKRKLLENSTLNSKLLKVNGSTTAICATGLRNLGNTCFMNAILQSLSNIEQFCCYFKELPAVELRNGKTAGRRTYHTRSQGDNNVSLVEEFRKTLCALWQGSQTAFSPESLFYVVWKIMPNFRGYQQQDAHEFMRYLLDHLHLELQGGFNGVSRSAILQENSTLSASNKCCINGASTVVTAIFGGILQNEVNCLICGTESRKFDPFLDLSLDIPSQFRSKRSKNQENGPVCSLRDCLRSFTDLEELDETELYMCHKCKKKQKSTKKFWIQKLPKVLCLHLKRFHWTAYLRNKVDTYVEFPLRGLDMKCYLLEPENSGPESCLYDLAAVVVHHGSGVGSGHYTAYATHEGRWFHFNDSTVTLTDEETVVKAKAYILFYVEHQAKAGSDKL
inactive: erlotinib 0.099 | [1] 0.114 | [2] 0.121 | [3] 0.004 | [4] -0.062 | [5] 0.014 | [6] 0.057 | [7] -0.052 | [8] 0.007 | [9] 0.095

UBA6
inactive: erlotinib 0.011 | [1] 0.099 | [2] 0.06 | [3] 0.038 | [4] 0.014 | [5] -0.037 | [6] 0.014 | [7] 0.015 | [8] -0.024 | [9] -0.015

VTI1A (UniProt Q96AJ9)
Sequence of UniProt Q96AJ9 (Q96AJ9 whole entry, looked up): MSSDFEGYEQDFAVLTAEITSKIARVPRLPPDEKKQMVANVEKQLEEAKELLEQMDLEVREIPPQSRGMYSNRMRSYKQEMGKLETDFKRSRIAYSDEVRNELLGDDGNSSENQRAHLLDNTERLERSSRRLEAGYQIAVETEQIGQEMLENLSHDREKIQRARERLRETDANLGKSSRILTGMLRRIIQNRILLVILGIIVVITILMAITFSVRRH
inactive: erlotinib -0.07 | [1] 0.026 | [2] -0.037 | [3] -0.014 | [4] 0.015 | [5] 0.087 | [6] -0.055 | [7] -0.002 | [8] 0.019 | [9] 0.005

TNNC2 (UniProt P02585)
Sequence of UniProt P02585 (P02585 whole entry, looked up): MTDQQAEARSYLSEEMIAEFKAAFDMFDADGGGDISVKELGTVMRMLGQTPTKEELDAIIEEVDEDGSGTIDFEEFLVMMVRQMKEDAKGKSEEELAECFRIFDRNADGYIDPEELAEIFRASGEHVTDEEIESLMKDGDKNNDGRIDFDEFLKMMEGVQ
inactive: erlotinib 0.035 | [1] -0.007 | [2] -0.004 | [3] 0.018 | [4] 0.047 | [5] 0.026 | [6] -0.058 | [7] -0.026 | [8] 0.101 | [9] -0.449

UQCR10 (UniProt Q9UDW1)
Sequence of UniProt Q9UDW1 (Q9UDW1 whole entry, looked up): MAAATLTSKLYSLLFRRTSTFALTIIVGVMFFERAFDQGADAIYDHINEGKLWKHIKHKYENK
inactive: erlotinib -0.026 | [1] 0.056 | [2] 0.069 | [3] -0.023 | [4] 0.034 | [5] 0.014 | [6] 0.046 | [7] -0.003 | [8] 0.006 | [9] 0

TXNRD1 (UniProt Q16881)
inactive: erlotinib 0.021 | [1] 0.049 | [2] 0.057 | [3] -0.006 | [4] 0.009 | [5] 0.074 | [6] 0.027 | [7] 0.019 | [8] 0.005 | [9] 0.046

TNFAIP8 isoform 4 (UniProt O95379)
Sequence of UniProt O95379 (O95379 whole entry, looked up): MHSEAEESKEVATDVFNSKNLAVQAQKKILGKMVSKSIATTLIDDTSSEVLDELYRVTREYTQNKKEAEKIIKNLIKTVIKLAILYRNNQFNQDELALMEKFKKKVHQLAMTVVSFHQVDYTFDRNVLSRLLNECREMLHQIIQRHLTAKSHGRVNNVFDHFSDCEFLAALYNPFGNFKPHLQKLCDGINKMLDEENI
inactive: erlotinib 0.019 | [1] 0.071 | [2] 0.087 | [3] -0.028 | [4] 0.039 | [5] 0.017 | [6] -0.015 | [7] -0.07 | [8] 0.003 | [9] 0.023

U2AF1 isoform 2 (UniProt Q01081)
Sequence of UniProt Q01081 (Q01081 whole entry, looked up): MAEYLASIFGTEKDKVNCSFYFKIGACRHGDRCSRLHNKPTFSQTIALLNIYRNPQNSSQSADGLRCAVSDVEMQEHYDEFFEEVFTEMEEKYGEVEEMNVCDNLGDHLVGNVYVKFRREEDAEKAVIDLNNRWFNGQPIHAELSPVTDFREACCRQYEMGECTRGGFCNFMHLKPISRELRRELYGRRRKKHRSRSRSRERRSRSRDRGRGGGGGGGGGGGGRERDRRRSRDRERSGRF
inactive: erlotinib 0.015 | [1] 0.119 | [2] -0.02 | [3] -0.036 | [4] -0.038 | [5] 0.015 | [6] 0.036 | [7] -0.036 | [8] -0.071 | [9] -0.071

WDR18 (UniProt Q9BV38)
Sequence of UniProt Q9BV38 (Q9BV38 whole entry, looked up): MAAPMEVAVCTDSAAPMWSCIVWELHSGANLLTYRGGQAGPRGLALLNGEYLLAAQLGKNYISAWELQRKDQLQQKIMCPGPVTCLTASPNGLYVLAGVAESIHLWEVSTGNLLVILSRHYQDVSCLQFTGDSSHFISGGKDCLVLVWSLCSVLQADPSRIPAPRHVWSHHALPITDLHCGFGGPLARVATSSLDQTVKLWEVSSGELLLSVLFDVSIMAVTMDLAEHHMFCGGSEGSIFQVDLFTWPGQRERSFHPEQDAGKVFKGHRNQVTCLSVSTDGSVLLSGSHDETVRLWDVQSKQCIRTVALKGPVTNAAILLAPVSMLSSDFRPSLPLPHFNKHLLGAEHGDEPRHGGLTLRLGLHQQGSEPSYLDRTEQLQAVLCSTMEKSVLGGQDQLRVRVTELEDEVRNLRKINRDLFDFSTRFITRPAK
inactive: erlotinib 0.058 | [1] 0.039 | [2] 0.024 | [3] -0.015 | [4] -0.111 | [5] 0.031 | [6] -0.045 | [7] 0.011 | [8] -0.035 | [9] 0.065

TOM1 isoform 2 (UniProt O60784)
Sequence of UniProt O60784 (O60784 whole entry, looked up): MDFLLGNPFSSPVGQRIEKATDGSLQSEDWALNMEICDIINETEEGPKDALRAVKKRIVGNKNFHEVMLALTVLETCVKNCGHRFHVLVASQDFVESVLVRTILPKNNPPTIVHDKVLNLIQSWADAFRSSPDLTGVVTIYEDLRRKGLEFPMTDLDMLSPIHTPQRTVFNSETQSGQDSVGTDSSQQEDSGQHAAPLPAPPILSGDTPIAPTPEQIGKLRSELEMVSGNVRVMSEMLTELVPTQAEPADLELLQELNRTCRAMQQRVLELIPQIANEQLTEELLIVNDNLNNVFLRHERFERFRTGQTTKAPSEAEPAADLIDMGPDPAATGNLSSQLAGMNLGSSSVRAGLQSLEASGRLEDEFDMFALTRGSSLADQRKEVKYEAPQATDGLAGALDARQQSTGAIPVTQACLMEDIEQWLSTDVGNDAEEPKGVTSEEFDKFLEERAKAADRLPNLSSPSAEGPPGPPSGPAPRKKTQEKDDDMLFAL
inactive: erlotinib 0.012 | [1] 0.014 | [2] 0.107 | [3] -0.04 | [4] -0.006 | [5] -0.016 | [6] -0.053 | [7] 0.004 | [8] -0.023 | [9] 0.014
